Source: PubChem
Only some compounds are listed: those with a hit (about 7.1% of all), similar ones and a draw of the others.
IL1B secr inh – inhibitors of inflammasome signaling (IL-1 beta secretion); THP-1 LPS/ATP IL-1B secretion, AlphaLISA, 16 h; stronger effect = lower value; activity change, % at 57.5 µM; 360,000 tested, 4.7% active; in the data active = activity change below about -50%; inconclusive = mostly about -30% to -49%; also: % is scaled to controls: 0 for no effect and ±100 for the full control effect
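THP-1 cells pretreated 1 hr with compounds (up to 57.5 uM final), then stimulated with LPS (250 ng/mL final) plus ATP (1.25 mM final); secreted IL-1B measured by AlphaLISA after 16 hr, decreased signal indicating inhibition.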
PINK1 modulator – PINK1 expression modulation. PINK1 immunofluorescence, high-content cytometry, 24 h. Potency, µM (top dose mostly 76.6 µM), inactives show top-dose activation (PINK1 increase), usual class: activators. 410,000 tested, 0.2% active. AID 624263; active = well fitted activation curve with a large enough effect; inconclusive = small, poorly fitted or top-dose-only effect; cell line not stated here; also: potency is read from the fitted curve at half-maximal effect; % of control where 0% means no effect; nearly all actives have a fitted effect of over 65% in size
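Cells are seeded, rested 12 hours, then given compound at five concentrations or DMSO for 24 hours. After fixation, blocking and antibody staining, PINK1 amount and mitochondrial localization are scored; CCCP serves as control.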
ATXN2 expr inh – reduces ATXN2 reporter expression in HEK-293 cells. 360,000 tested, 0.72% active. Potency, µM (highest dose often 57 µM), for inactives: at the top dose activity change, negative = inhibition, most hits filed as inhibitors. HEK-293 ATXN2-luciferase reporter, luminescence, 24 h; also: potency is read from the fitted curve at half-maximal effect; % is scaled to controls: 0 for no effect and ±100 for the full control effect; nearly all actives have a fitted effect of over 55% in size
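ATXN2-luciferase reporter cells (luciferase flanked by upstream and downstream ATXN2 gene portions) were treated 24 h at 37 °C with compounds at up to 57 uM. SteadyGlo luminescence gave expression; GF-AFC fluorescence gave viability.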
SW480 rerep – inducers of DNA re-replication in SW480 colon cancer cells | SW480 DNA re-replication, Hoechst DNA content imaging, 48 h | Potency, µM (highest dose often 46.1 µM), for inactives: at the top dose re-replication activation, most hits filed as activators | 340,000 tested, 1.8% active | AID 624297; also: potency is read from the fitted curve at half-maximal effect; % of control where 0% means no effect; nearly all actives have a fitted effect of over 55% in size
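Compounds, transferred as 23 nL by pin tool, were incubated with cells for 48 hr; DNA content per nucleus was then quantified by Hoechst staining and fluorescence plate imaging.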
ATXN viability – cell viability loss in ATXN counter-screen. S2 cells (HEK-293 line with an ATXN2-luciferase reporter) viability, CellTiter-Fluor protease fluorescence, 24 h. Potency, µM (top dose mostly 56.7 µM), most hits filed as cytotoxic. 400,000 tested, 0.49% active; also: potency is read from the fitted curve at half-maximal effect; nearly all actives have a fitted effect of over 40% in size
MCF10A rerep – inducers of DNA re-replication in MCF 10A breast cells; MCF 10A DNA re-replication, Hoechst nuclear intensity, 48 h; Potency, µM (series often up to 46.1 µM), for inactives: top-dose activity, positive = re-replication, hits mostly activators; 350,000 tested, 2.9% active; AID 624296; also: potency is read from the fitted curve at half-maximal effect; % of control where 0% means no effect; nearly all actives have a fitted effect of over 50% in size
Starred values were filed as active, the others as inactive; [ ] = another dose, or the depositor's remark. Unless noted, calls follow the shape of the dose curve; as a rule, active = well fitted curve in the direction sought with a large enough effect; inconclusive = small, poorly fitted or top-dose-only effect, or another doubt; inactive = no such curve, though single readings can be large; an effect the other way counts as inactive or inconclusive.

What do the screens show for `CN(C)CCCNS(=O)(=O)c1ccc(N2CCN(Cc3ccc4c(c3)OCO4)CC2)c([N+](=O)[O-])c1`?
IL1B secr inh: -70*; PINK1 modulator: 0%; ATXN2 expr inh: inconclusive; SW480 rerep: inconclusive; ATXN viability: inactive; MCF10A rerep: 14%

Results for CC(C)(Sc1cc(C(C)(C)C)c(O)c(C(C)(C)C)c1)Sc1cc(C(C)(C)C)c(O)c(C(C)(C)C)c1 ?
IL1B secr inh: 20; PINK1 modulator: 0%; ATXN2 expr inh: -7%; SW480 rerep: -13%; ATXN viability: inactive; MCF10A rerep: 10%

How did CCOC(=O)c1cc(C(C)(C)C)oc1CN do in these assays?
IL1B secr inh: 6; PINK1 modulator: -1%; ATXN2 expr inh: -2%; SW480 rerep: -1%; ATXN viability: inactive; MCF10A rerep: 2%

Results for Cc1nn(C)c2c1c(C(F)(F)F)cc(=O)n2C(C)C(=O)N1CCN(c2ccccc2)CC1 (stereo unspecified) ?
PINK1 modulator: 3%; ATXN2 expr inh: -15%; ATXN viability: inactive

Results for CCCN1CCN(c2ncc3c(n2)CCN(Cc2ccc(OC)c(OC)c2OC)C3)CC1 ?
PINK1 modulator: -1%; ATXN2 expr inh: -5%; ATXN viability: inconclusive

What do the screens show for `COc1ccccc1CNC(=O)c1ccc(N2CCOCC2)c([N+](=O)[O-])c1`?
IL1B secr inh: -55*; PINK1 modulator: 0%; ATXN2 expr inh: -5%; SW480 rerep: -55%; ATXN viability: inactive; MCF10A rerep: -1%

How did COc1ccc(-c2n[nH]c(C(F)(F)F)c2-c2cc3ccccc3o2)c(O)c1 do in these assays?
IL1B secr inh: -54*; PINK1 modulator: 4%[38.3 µM]; ATXN2 expr inh: inconclusive; SW480 rerep: 9%; ATXN viability: inconclusive; MCF10A rerep: -2%

What do the screens show for `Cc1cccc(NC(=O)C2CCCN(c3cnccn3)C2)c1` (stereo unspecified)?
IL1B secr inh: 3; PINK1 modulator: 0%; SW480 rerep: inconclusive; ATXN viability: inactive; MCF10A rerep: 18µM*

What do the screens show for `CN(c1ccccc1)c1ccc(/C=C(\CCC(=O)O)c2nc3ccccc3s2)cc1[N+](=O)[O-]`?
IL1B secr inh: -6; PINK1 modulator: -2%; ATXN2 expr inh: -16%; SW480 rerep: 8%; ATXN viability: inactive; MCF10A rerep: 3%

Results for COc1ccc(NC(=O)C2CCN(S(=O)(=O)c3cccc(-c4noc(C)n4)c3)CC2)cc1OC ?
PINK1 modulator: 2%; ATXN2 expr inh: -14%; ATXN viability: inactive

How did CCCCN(C(=O)CSc1nn(-c2ccc(F)cc2)c(=S)s1)c1c(N)n(CCCC)c(=O)[nH]c1=O do in these assays?
IL1B secr inh: -72*; PINK1 modulator: -1%; ATXN2 expr inh: -11%; SW480 rerep: inconclusive; ATXN viability: inactive; MCF10A rerep: 0%

What do the screens show for `COc1cc(-c2cc3nc4ccccc4n3c(N)c2C#N)cc(OC)c1OC`?
IL1B secr inh: -1; PINK1 modulator: 2%; ATXN2 expr inh: 0%; SW480 rerep: inconclusive; ATXN viability: inactive; MCF10A rerep: inconclusive

Results for S=C(c1ccc2c(c1)OCO2)N1CCN(c2cccc(Cl)c2)CC1 ?
IL1B secr inh: 31; PINK1 modulator: 4%; ATXN2 expr inh: -6%; SW480 rerep: 5.2µM*; ATXN viability: inactive; MCF10A rerep: 1.5µM*

What do the screens show for `COC(=O)C1CCN(Cc2ccc3c(c2)CN(C(=O)c2cc(C)oc2C)CCO3)CC1`?
PINK1 modulator: 0%; ATXN viability: inactive

How did c1ccc(Oc2c3ccccc3nc3ccccc23)cc1 do in these assays?
IL1B secr inh: 11; PINK1 modulator: 9%; ATXN2 expr inh: -15%; SW480 rerep: inconclusive; ATXN viability: inconclusive; MCF10A rerep: 18µM*

How did COc1cccc(NC(=O)Nc2cc(Cl)ccc2C)c1 do in these assays?
IL1B secr inh: -76*; PINK1 modulator: 4%; SW480 rerep: -6%; ATXN viability: inactive; MCF10A rerep: -11%

Results for COC(=O)c1ccc(NC(=O)CC(=O)Nc2ccc(C(=O)OC)cc2)cc1 ?
IL1B secr inh: 12; PINK1 modulator: 4%; ATXN2 expr inh: 5%; SW480 rerep: -2%; ATXN viability: inactive; MCF10A rerep: 15µM*

How did COCCCNc1nc2c(-c3ccc(C)cc3)nnn2c2ccccc12 do in these assays?
IL1B secr inh: 29; PINK1 modulator: 0%; SW480 rerep: 27%; ATXN viability: inactive; MCF10A rerep: inconclusive

How did O=[N+]([O-])c1ccc(-c2cnc(SCc3ccccc3Cl)[nH]2)cc1 do in these assays?
IL1B secr inh: -8; PINK1 modulator: inconclusive; ATXN2 expr inh: 30%; SW480 rerep: 5%; ATXN viability: inactive; MCF10A rerep: inconclusive

Results for COc1ccc2cc3c(N)nn(C(=O)Cc4c[nH]c5ccccc45)c3nc2c1 ?
IL1B secr inh: -98*; PINK1 modulator: -1%; SW480 rerep: inconclusive; ATXN viability: inconclusive; MCF10A rerep: inconclusive

Results for O=C(c1ccccc1F)n1c2c(c3ccccc31)CCCC2 ?
IL1B secr inh: 13; PINK1 modulator: 16%; ATXN2 expr inh: -15%; SW480 rerep: inconclusive; ATXN viability: inactive; MCF10A rerep: 15µM*

What do the screens show for `NC(=O)C1=CC2C3C=CC2(O)C(=O)OC3O1` (stereo unspecified)?
IL1B secr inh: -96*; PINK1 modulator: -4%; ATXN2 expr inh: 21µM*; SW480 rerep: 3.7µM*; MCF10A rerep: 2.9µM*

What do the screens show for `Cc1ccc(C(=O)c2cnc3cc4c(cc3c2S(=O)(=O)c2ccccc2)OCCO4)cc1`?
IL1B secr inh: -79*; PINK1 modulator: -1%; ATXN2 expr inh: 5%; SW480 rerep: inconclusive; ATXN viability: inactive; MCF10A rerep: inconclusive

How did CNc1ccc(Br)cc(C(=O)/C=C/c2cccc(Cl)c2Cl)c1=O do in these assays?
IL1B secr inh: -56*; PINK1 modulator: 9%; ATXN2 expr inh: inconclusive; SW480 rerep: 4%; ATXN viability: inconclusive; MCF10A rerep: 16µM*

What do the screens show for `Cc1ccc(NC(=O)c2oc3ccccc3c2COC(C)C)cc1S(=O)(=O)N1CCOCC1`?
IL1B secr inh: -19; PINK1 modulator: 3%; ATXN2 expr inh: -13%; SW480 rerep: 2%; ATXN viability: inconclusive; MCF10A rerep: inconclusive

How did COc1cccc(/C=N/NC(=O)c2cc3cc([N+](=O)[O-])ccc3s2)c1O do in these assays?
IL1B secr inh: 77; PINK1 modulator: 2%; ATXN2 expr inh: inconclusive; SW480 rerep: 1.8µM*; MCF10A rerep: inconclusive

Results for CC1NC(=O)NC1CCCCC(=O)O (stereo unspecified) ?
IL1B secr inh: 7; PINK1 modulator: 1%; ATXN2 expr inh: 11%; SW480 rerep: -6%; ATXN viability: inactive; MCF10A rerep: 9%
